Of roughly 7,900 targets only a part is listed; those with a hit were picked by preference. About 0.6% of all pairs of compound and target were hits.
Assays:
Experiment in all cases: log2 fold change, soluble protein after heating vs DMSO (PISA); higher = thermal stabilisation; K562 cells, 10 uM, 30 min; active = over 0.2 and 3.5 SD of the protein, either way, in both replicates (recomputed)
epoxomicin = compound: CC[C@H](C)[C@@H](C(=O)N[C@@H]([C@@H](C)O)C(=O)N[C@@H](CC(C)C)C(=O)[C@]1(CO1)C)NC(=O)[C@H]([C@@H](C)CC)N(C)C(=O)C [epoxomicin]
How it was run: (§1)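 K562 cells at 2×10^6 cells/mL were exposed to 10 μM compound for 30 min, then aliquots were heated for 3 min across 48°C-58°C, pooled, and extracted in PBS containing 0.5% NP-40 at 4°C. The supernatant after 21,000xg for 90 min was taken as soluble protein and measured by TMTpro 16plex LC-MS/MS with channel sums equalised. Thermal stability is reported relative to control samples, with values from duplicates. Fold changes are given on a log2 scale.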

[1] = compound: CCn1cc(-c2ccnc3[nH]c(-c4cccc(CN(C)C)c4)cc23)c(-c2ccc(NC(=O)N(C)C)cc2)n1
How it was run: as §1

rosiglitazone = compound: CN(CCOC1=CC=C(C=C1)C[C@H]2C(=O)NC(=O)S2)C3=CC=CC=N3 (racemic) [rosiglitazone]
How it was run: as §1

[2] = compound: CN1CCC(CNc2ccc3ncc(-c4cccc(OC(F)(F)F)c4)n3n2)CC1
How it was run: as §1

sotrastaurin = compound: CN1CCN(c2nc(C3=C(c4c[nH]c5ccccc45)C(=O)NC3=O)c3ccccc3n2)CC1 [sotrastaurin]
How it was run: as §1

[3] = compound: CC[C@@H]1C(=O)N(C)c2cnc(Nc3ccc(C(=O)NC4CCN(C)CC4)cc3OC)nc2N1C1CCCC1
How it was run: as §1

[4] = compound: CC[C@H](C)N1C=C(C2=C(C=C(C=C21)C3=CN=C(C=C3)N4CCNCC4)C(=O)NCC5=C(C=C(NC5=O)C)C)C
How it was run: as §1

[5] = compound: CCn1c(C(=O)N(C2CC2)C2CC2)cc2c3c(ncn3C)c(Nc3cc(C)n(C)n3)nc21
How it was run: as §1

[6] = compound: CN(C)CC(=O)Nc1ccc2[nH]c(=O)c3ccccc3c2c1
How it was run: as §1

[7] = compound: CN1C2=C(C3=C1C(=O)N(N=C3)CC4=CC(=CC=C4)N)SC(=C2)S(=O)C
How it was run: as §1

saracatinib = compound: CN1CCN(CCOc2cc(OC3CCOCC3)c3c(Nc4c(Cl)ccc5c4OCO5)ncnc3c2)CC1 [saracatinib]
How it was run: as §1

alvocidib = compound: CN1CC[C@H](c2c(O)cc(O)c3c(=O)cc(-c4ccccc4Cl)oc23)[C@H](O)C1 [alvocidib]
How it was run: as §1

Tubastatin A = compound: CN1CCc2c(c3ccccc3n2Cc2ccc(C(=O)NO)cc2)C1 [Tubastatin A]
How it was run: as §1

[8] = compound: CNC(=O)C1=CC=CC=C1NC2=NC(=NC=C2Cl)NC3=C(C=C(C=C3)N4CCOCC4)OC
How it was run: as §1

defactinib = compound: CNC(=O)c1ccc(Nc2ncc(C(F)(F)F)c(NCc3nccnc3N(C)S(C)(=O)=O)n2)cc1 [defactinib]
How it was run: as §1

rucaparib = compound: CNCc1ccc(-c2[nH]c3cc(F)cc4c3c2CCNC4=O)cc1 [rucaparib]
How it was run: as §1

[9] = compound: CNc1nc(-c2ccc3c(N)n[nH]c3c2)cc(N2C[C@@H](C(=O)NC3CCCCC3)CC[C@H]2C)n1
How it was run: as §1

encorafenib = compound: COC(=O)N[C@@H](C)CNc1nccc(-c2cn(C(C)C)nc2-c2cc(Cl)cc(NS(C)(=O)=O)c2F)n1 [encorafenib]
How it was run: as §1

[10] = compound: COC(=O)[C@H](CCSC)NC(=O)C1=C(C=C(C=C1)NC[C@H](CS)N)C2=CC=CC=C2
How it was run: as §1

volasertib = compound: CC[C@@H]1C(=O)N(C)c2cnc(Nc3ccc(C(=O)N[C@H]4CC[C@H](N5CCN(CC6CC6)CC5)CC4)cc3OC)nc2N1C(C)C [volasertib]
How it was run: as §1

Measured: log2 fold change

PRKD2 (UniProt M0R346)
inactive: epoxomicin -0.072 | [1] -0.025 | rosiglitazone -0.026 | [2] -0.14 | sotrastaurin -0.247

PI4K2B (UniProt Q8TCG2)
UniProt Q8TCG2, sequence (Q8TCG2 whole entry, looked up): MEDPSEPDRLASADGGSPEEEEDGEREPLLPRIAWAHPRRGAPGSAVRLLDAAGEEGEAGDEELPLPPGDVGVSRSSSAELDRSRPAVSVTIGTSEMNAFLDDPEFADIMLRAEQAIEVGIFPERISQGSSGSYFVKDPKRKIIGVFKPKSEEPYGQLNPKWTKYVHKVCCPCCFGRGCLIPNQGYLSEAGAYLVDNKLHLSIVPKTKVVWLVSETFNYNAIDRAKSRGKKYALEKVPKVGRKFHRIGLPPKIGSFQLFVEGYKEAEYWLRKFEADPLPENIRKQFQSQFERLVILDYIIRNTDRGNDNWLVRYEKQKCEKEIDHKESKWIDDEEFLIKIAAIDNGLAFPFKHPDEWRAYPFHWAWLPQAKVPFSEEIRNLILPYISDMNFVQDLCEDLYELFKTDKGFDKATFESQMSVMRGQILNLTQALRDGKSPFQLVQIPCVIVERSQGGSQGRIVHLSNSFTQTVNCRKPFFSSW
inactive: [3] -0.147 | [4] -0.039 | [5] -0.057 | [1] 0.045 | [6] -0.024 | rosiglitazone 0.004 | [7] 0.079 | [2] -0.1 | saracatinib -0.067 | sotrastaurin 0.04 | alvocidib -0.05 | Tubastatin A 0.028 | [8] -0.016 | defactinib 0.003 | rucaparib 0.097 | [9] -0.096 | encorafenib -0.148 | [10] -0.099

PMVK (UniProt Q15126)
inactive: [4] 0.069 | epoxomicin 0.003 | [5] 0.028 | [1] 0.142 | [6] 0.018 | rosiglitazone 0.067 | [7] 0.036 | [2] 0.057 | saracatinib -0.021 | sotrastaurin -0.003 | alvocidib -0.032 | Tubastatin A 0.229 | [8] -0.051 | defactinib 0.02 | [9] -0.039 | [10] -0.368

PRR14L (UniProt Q5THK1)
UniProt Q5THK1, sequence (Q5THK1 whole entry, looked up): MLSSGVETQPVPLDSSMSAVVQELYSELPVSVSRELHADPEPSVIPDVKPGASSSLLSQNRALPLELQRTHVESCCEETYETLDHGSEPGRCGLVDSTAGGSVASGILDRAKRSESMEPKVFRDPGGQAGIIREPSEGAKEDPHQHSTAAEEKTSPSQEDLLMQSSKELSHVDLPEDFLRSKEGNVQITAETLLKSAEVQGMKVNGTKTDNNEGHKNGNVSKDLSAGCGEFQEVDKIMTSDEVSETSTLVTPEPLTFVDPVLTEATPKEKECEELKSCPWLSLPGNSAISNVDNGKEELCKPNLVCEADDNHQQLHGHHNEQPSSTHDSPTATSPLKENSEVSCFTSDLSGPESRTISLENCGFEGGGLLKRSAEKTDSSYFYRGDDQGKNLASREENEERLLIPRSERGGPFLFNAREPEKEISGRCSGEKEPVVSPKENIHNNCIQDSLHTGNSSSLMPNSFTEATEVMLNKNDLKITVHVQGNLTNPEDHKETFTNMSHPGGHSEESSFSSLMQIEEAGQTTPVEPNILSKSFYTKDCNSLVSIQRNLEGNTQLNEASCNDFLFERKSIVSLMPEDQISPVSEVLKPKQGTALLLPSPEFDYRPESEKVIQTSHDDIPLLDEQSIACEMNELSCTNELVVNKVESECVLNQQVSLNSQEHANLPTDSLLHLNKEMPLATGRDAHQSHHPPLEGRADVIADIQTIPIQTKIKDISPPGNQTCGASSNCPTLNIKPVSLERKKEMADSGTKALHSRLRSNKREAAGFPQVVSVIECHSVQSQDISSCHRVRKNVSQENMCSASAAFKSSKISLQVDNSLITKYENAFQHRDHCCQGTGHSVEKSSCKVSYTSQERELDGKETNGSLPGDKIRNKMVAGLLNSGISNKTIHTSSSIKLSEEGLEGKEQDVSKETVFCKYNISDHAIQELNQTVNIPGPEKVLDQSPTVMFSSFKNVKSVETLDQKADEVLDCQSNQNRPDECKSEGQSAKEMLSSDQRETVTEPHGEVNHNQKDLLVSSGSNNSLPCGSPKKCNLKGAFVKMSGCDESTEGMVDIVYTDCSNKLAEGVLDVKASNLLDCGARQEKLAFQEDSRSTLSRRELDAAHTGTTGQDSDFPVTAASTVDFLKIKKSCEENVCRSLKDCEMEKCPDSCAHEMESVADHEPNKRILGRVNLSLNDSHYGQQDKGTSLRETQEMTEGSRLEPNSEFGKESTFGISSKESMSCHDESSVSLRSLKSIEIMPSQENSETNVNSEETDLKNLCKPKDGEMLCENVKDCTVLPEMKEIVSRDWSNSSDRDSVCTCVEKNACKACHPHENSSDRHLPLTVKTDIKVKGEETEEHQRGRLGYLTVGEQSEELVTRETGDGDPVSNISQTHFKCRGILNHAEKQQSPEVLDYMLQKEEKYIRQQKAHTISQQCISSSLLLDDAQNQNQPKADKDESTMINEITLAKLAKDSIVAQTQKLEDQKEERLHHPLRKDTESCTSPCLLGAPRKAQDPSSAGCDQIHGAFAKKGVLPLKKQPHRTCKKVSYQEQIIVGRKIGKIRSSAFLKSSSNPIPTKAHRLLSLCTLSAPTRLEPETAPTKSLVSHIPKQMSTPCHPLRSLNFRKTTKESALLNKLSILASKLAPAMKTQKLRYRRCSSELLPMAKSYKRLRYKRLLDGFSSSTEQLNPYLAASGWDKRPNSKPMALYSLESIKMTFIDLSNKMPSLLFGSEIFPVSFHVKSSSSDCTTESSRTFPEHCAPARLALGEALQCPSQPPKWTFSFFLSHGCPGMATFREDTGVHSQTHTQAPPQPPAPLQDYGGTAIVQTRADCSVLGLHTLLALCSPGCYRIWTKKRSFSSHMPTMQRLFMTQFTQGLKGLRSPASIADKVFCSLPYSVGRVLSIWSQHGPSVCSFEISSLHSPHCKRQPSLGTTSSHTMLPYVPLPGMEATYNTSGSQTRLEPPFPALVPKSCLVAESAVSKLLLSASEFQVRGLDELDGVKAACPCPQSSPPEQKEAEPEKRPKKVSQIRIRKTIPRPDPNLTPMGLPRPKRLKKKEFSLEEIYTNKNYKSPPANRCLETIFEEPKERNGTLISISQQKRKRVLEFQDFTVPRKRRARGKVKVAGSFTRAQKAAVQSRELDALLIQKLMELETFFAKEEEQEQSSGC
inactive: volasertib 0.218 | [4] -0.088 | [1] 0.006 | [6] -0.134 | [2] 0.073 | alvocidib 0.016 | Tubastatin A 0.053 | defactinib 0.286 | [10] 0.125

PIAS4 (UniProt Q8N2W9)
UniProt Q8N2W9, sequence (Q8N2W9 whole entry, looked up): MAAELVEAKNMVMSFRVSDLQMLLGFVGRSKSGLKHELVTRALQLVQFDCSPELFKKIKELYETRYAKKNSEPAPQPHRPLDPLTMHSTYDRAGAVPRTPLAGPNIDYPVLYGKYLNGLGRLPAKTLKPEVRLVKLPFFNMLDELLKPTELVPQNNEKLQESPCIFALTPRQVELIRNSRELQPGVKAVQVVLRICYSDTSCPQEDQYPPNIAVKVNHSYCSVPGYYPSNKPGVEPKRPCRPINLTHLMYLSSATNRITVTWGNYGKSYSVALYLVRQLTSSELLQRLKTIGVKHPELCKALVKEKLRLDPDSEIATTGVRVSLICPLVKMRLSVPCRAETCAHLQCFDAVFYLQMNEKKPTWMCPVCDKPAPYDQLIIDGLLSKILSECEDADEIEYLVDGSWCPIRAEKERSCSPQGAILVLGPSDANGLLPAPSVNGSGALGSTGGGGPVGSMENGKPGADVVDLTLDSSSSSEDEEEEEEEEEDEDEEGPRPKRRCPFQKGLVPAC
inactive: volasertib -0.406 | epoxomicin 0.11 | [1] -0.064 | [7] 0.173 | [2] 0.062 | saracatinib -0.207 | Tubastatin A -0.057 | [9] -0.043

PAN2 (UniProt Q504Q3)
active: rucaparib -0.656
inactive: [3] 0.101 | [4] 0.167 | [6] 0.006 | rosiglitazone 0.181 | [7] 0.143 | saracatinib 0.113 | defactinib 0.001 | [9] -0.048 | encorafenib 0.073 | [10] -0.045

POLR3D (UniProt P05423)
UniProt P05423, sequence (P05423 whole entry, looked up): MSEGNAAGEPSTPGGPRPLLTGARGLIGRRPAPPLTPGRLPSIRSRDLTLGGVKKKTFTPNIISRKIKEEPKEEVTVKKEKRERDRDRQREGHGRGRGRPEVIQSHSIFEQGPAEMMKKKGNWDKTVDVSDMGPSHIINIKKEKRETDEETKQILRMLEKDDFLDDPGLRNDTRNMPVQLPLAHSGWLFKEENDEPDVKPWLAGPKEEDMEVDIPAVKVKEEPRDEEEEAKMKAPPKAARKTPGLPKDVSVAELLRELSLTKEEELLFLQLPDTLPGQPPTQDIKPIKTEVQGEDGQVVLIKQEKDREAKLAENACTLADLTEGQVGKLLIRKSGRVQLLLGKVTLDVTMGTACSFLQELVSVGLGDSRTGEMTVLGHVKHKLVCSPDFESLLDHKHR
active: volasertib -0.394
inactive: [4] 0.107 | epoxomicin -0.066 | [5] -0.06 | [1] 0.032 | [6] 0.018 | rosiglitazone -0.005 | [7] 0.61 | [2] -0.035 | saracatinib 0.264 | sotrastaurin -0.029 | alvocidib 0.024 | Tubastatin A 1.53 | [8] -0.074 | defactinib -0.027 | [9] 0.425 | [10] -0.08

PCF11 (UniProt O94913)
UniProt O94913, sequence (O94913 whole entry, looked up): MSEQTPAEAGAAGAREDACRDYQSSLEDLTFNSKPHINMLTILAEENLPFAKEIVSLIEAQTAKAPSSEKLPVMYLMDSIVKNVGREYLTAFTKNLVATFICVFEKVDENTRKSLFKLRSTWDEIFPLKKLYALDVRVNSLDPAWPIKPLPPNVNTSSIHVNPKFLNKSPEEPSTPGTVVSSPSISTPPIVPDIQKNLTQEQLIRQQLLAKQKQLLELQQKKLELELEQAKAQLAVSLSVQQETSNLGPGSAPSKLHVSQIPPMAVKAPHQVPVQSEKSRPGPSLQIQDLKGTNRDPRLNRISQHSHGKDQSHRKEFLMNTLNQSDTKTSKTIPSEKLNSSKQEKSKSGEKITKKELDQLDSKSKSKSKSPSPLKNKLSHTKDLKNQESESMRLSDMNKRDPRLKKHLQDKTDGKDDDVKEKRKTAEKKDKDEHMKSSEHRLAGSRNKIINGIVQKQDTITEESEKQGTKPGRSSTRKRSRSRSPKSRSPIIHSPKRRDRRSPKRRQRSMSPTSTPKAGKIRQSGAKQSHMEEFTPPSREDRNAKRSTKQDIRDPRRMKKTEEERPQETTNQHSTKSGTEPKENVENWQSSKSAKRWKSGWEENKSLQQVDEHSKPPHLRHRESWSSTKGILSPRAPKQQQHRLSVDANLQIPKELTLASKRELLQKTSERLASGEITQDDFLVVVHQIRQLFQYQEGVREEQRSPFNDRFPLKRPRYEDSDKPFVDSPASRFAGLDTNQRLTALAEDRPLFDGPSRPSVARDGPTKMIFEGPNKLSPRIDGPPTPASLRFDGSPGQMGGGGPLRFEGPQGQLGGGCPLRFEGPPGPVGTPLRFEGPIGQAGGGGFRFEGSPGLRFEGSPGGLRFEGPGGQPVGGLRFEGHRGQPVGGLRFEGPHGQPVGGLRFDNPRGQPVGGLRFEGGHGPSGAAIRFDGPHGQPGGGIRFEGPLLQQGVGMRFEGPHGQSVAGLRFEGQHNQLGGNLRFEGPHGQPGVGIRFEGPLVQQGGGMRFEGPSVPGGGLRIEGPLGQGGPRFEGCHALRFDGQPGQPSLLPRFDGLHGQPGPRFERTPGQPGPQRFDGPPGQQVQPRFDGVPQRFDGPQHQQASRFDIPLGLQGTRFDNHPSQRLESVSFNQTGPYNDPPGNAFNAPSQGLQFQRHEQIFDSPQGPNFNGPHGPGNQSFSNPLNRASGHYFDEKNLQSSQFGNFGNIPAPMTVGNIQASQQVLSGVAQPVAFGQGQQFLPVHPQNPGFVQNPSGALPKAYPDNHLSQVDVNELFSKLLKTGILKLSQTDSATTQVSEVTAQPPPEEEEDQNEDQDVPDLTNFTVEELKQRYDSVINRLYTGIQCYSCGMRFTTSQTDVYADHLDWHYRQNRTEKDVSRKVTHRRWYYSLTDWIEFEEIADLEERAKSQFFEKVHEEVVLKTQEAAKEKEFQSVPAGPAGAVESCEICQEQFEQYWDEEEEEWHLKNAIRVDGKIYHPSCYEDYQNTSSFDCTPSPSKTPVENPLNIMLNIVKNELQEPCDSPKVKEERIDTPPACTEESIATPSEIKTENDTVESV
inactive: [3] -0.014 | volasertib -0.114 | [1] 0.038 | [6] -0.078 | rosiglitazone 0.314 | [2] -0.03 | alvocidib 0.027 | defactinib -0.059 | encorafenib -0.06 | [10] 0.095
active: rucaparib -0.995

PLCL1 (UniProt Q15111)
inactive: [3] -0.018 | [4] 0.232 | epoxomicin -0.034 | [5] -0.206 | [1] 0.311 | [6] 0.035 | rosiglitazone -0.128 | [2] -0.094 | sotrastaurin 0.032 | alvocidib 0.109 | Tubastatin A 0.166 | [8] -0.131 | defactinib -0.02 | rucaparib 0.2 | encorafenib 0.018 | [10] 0.047

PLCXD1 (UniProt Q9NUJ7)
inactive: rosiglitazone 0.009

PSMD8 (UniProt K7EK21)
inactive: alvocidib 0.25

PRKD3 (UniProt O94806)
inactive: [5] -0.033 | [1] -0.125 | [6] 0.059 | rosiglitazone 0.192 | [7] -0.002 | [2] -0.418 | saracatinib 0.023 | sotrastaurin -0.31 | alvocidib 0.066 | [8] -0.335 | defactinib -0.068 | [9] 0.002 | [10] -0.058

PIM1 isoform 2 (UniProt P11309)
inactive: [1] -0.068
active: [2] 2.26

PPP2R5C isoform 2 (UniProt Q13362)
inactive: [3] -0.209 | [5] -0.099 | rosiglitazone 0.009 | [8] -0.017 | rucaparib -0.063 | encorafenib 0.003

PSMD8 (UniProt K7ERW6)
inactive: [6] 0.027 | Tubastatin A 0.235 | defactinib 0.011 | [10] 0.066

PRKD2 isoform 3 (UniProt Q9BZL6)
active: volasertib -0.674
inactive: [4] 0.149 | epoxomicin 0.049 | [5] 0.005 | [1] -0.089 | [6] 0.042 | rosiglitazone 0.144 | [7] 0.056 | [2] -0.316 | saracatinib -0.031 | sotrastaurin -0.273 | alvocidib 0.034 | Tubastatin A 0 | [8] -0.242 | defactinib -0.004 | [9] -0.075 | [10] -0.024

Reference: the supplement of paper PMC10849652
